As usually defined, the inhibition is the relative decrease from the control value, in per cent.

The nature of assay [1]: antimalarial activity against Dd2 strain (AID 2302;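 active = growth inhibition above 50% at the single 2 µM test dose, taken to imply half-maximal potency below 2 µM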;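 note: 0% = DMSO untreated growth and 100% = chloroquine plus artemisinin killed control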). The note with it: P. falciparum Dd2 in RBCs, LDH growth readout, 72 h; at 2 µM; hits give high values.
Assay [2] can be described thus: HepG2 cytotoxicity, primary screen, cytotoxicity control for P. falciparum antimalarial project, cell-based, ATP luminescence (AID 2303;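 active = inhibition above 50%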;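 note: 0% = DMSO wells and 100% = digitonin-killed cells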). Conditions: HepG2 viability, 24-48 h, at 10 µM, hits give high values.
The target of assay [3] is L-lactate dehydrogenase (Plasmodium falciparum (isolate CDC / Honduras)) (UniProt Q27743). As to the kind of experiment: PfLDH activity inhibition – cell lysate, 3D7 strain, counter-screen for P. falciparum growth inhibition project (AID 2304).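 Note: 0% = vehicle and 100% = reference inhibitor.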 The note with it: P. falciparum 3D7 crude extract, LDH APAD/NBT absorbance; at 2 µM; hits give high values. (Counterscreens check selectivity or assay interference.)
Chain of L-lactate dehydrogenase (Plasmodium falciparum (isolate CDC / Honduras)) (Q27743 whole entry, looked up): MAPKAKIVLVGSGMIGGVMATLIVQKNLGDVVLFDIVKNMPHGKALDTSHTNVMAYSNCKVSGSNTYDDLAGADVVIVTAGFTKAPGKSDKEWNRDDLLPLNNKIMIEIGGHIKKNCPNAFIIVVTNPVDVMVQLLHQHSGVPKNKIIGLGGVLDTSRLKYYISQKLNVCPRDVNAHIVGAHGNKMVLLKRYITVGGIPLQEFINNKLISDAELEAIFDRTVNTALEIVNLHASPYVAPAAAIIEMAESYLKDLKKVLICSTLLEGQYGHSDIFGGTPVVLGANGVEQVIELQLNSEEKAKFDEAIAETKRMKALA

Assay [4] in a line: inhibition of 3D7 malaria parasite growth – strain 3D7 (AID 2306).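 Note: 0% = DMSO wells and 100% = chloroquine plus artemisinin control wells.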 Conditions: P. falciparum 3D7 erythrocytic growth, LDH absorbance, 72 h; at 2 µM; hits give high values.
Assay [5] addresses Calcium-dependent protein kinase 1 (Plasmodium falciparum (isolate 3D7)) (UniProt P62344). As to the kind of experiment: PfCDPK1 kinase inhibitors, biochemical, TCAMS library (AID 1159585; cut-off not given, nearly all actives have IC50 up to about 0.98 µM;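 note: inhibitors leave more ATP so luminescence rises with inhibition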). Conditions: recombinant PfCDPK1, Kinase-Glo ATP depletion luminescence. For orientation: In Kinase-Glo more light means more ATP remaining.
In assay [6] the target is Plasmodium falciparum protein kinase 6 (PK6, PF3D7_1337100) (UniProt Q8IDW1). As to the kind of experiment: PfPK6 kinase inhibitors, biochemical, TCAMS library (AID 1159586). The note with it: recombinant PfPK6, Kinase-Glo ATP depletion luminescence.
Chain of Plasmodium falciparum protein kinase 6 (PK6, PF3D7_1337100) (Q8IDW1 1-305): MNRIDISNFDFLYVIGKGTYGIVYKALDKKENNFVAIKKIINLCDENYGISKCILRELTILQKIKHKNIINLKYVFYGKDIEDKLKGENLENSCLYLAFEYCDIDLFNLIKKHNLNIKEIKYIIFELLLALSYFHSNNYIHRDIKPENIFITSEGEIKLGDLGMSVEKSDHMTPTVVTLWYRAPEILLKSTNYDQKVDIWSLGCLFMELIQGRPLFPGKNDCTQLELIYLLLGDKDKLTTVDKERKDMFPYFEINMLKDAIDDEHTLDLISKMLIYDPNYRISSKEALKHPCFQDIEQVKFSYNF
In assay [7] the target is Protein kinase 7 (PK7), Plasmodium falciparum 3D7 (PF3D7_0213400) (UniProt Q7YTF7). As to the kind of experiment: inhibition of Plasmodium PK7 catalytic activity – biochemical, TCAMS antimalarial set, Kinase-Glo luminescence (AID 1159587). Conditions: recombinant PfPK7, Kinase-Glo ATP depletion luminescence.
Chain of Protein kinase 7 (PK7), Plasmodium falciparum 3D7 (PF3D7_0213400) (Q7YTF7 1-343): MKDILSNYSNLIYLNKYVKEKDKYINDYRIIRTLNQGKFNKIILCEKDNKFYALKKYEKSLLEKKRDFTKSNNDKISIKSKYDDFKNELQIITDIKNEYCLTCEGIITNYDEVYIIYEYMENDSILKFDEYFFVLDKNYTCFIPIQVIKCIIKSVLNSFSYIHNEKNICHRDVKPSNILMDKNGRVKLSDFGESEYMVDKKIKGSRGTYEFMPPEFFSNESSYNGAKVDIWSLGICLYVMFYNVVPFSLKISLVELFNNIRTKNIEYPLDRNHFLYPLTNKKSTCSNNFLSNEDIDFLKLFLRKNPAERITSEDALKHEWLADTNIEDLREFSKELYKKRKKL
The target in assay [8] is Calcium-dependent protein kinase 4 (Plasmodium falciparum (isolate 3D7)) (UniProt Q8IBS5). As to the kind of experiment: PfCDPK4 kinase inhibitors, biochemical, TCAMS library (AID 1159588; cut-off not given, nearly all actives have IC50 up to about 0.91 µM). The note with it: recombinant PfCDPK4, Kinase-Glo ATP depletion luminescence.
Chain of Calcium-dependent protein kinase 4 (Plasmodium falciparum (isolate 3D7)) (Q8IBS5 whole entry, looked up): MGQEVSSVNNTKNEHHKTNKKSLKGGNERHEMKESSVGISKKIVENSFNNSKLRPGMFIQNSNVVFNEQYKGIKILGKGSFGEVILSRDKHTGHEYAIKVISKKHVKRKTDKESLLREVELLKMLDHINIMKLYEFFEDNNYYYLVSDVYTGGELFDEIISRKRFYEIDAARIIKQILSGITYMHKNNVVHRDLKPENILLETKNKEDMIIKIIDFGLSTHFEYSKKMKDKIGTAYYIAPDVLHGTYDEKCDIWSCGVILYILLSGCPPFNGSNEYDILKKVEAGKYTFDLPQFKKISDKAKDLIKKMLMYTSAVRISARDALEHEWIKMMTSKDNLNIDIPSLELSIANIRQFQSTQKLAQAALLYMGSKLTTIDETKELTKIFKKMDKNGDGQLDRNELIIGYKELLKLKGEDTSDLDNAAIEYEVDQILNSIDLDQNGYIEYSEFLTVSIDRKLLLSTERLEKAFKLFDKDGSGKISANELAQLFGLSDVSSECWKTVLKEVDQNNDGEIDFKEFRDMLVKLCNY

Unmarked numbers belong to inactive results. For some assays here: Entries with a potency or affinity are not part of this list. The source made the active and inactive calls. Unless noted, the rule behind the calls is not given here.

Chain of Calcium-dependent protein kinase 1 (Plasmodium falciparum (isolate 3D7)) (P62344 whole entry, looked up): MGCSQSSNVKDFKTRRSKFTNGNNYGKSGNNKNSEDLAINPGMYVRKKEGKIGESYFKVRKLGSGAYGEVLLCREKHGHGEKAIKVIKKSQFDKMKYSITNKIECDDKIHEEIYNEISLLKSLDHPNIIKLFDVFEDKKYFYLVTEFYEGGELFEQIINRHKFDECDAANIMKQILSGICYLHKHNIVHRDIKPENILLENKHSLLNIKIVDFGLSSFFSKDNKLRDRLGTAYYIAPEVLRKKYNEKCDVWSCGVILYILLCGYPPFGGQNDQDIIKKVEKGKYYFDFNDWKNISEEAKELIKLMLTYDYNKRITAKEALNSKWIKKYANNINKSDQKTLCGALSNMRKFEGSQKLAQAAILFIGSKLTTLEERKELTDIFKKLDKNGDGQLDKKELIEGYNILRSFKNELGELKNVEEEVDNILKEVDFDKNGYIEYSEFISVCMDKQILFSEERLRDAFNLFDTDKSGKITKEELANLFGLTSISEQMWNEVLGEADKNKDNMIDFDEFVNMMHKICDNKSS

For the molecule `COc1ccc2ncc(C#N)c(CCN3CCC(NCc4cnc5c(c4)OCCO5)CC3)c2n1`, the growth inhibition in assay [1] is 24%; in assay [4], 91% (active). For the same molecule, the inhibition in assay [2] is 3%; in assay [3], -3%. In addition, the result in assay [5], in assay [6], in assay [7] and in assay [8] was inactive.

Regarding `Cc1ccc(Cn2nc(N3CCNCC3)ccc2=O)cc1NC(=O)Nc1ccc(-c2ccccc2)cc1`, the growth inhibition in assay [1] is 20%; in assay [4], 94% (active). The inhibition in assay [2] was 46%; in assay [3], -1%. Also, the result in assay [5], in assay [6], in assay [7] and in assay [8] was inactive.

Regarding `COc1ccc2ncc(F)c(CCN3CCC(NCc4cc(C)c5c(c4)OCCO5)CC3)c2n1`, the growth inhibition is 67% (active) in assay [1] and 100% (active) in assay [4]. Further, the inhibition in assay [2] was 20%; in assay [3], 0%. Moreover, the result in assay [5], in assay [6], in assay [7] and in assay [8] was inactive.

As for `CCCNCc1ccc(-c2ccc(CN(CCOC)C(=O)COc3ccccc3Cl)cc2)nc1`, the growth inhibition in assay [1] was 29%; in assay [4], 96% (active). Moreover, the inhibition in assay [2] was -1%; in assay [3], -2%. Further, the outcome in assay [5], in assay [6], in assay [7] and in assay [8] was inactive.

For the molecule `Cc1ccc2[nH]c(C)c(Br)c(=O)c2c1`, the growth inhibition in assay [1] was 84% (active); in assay [4] it was 95% (active). For the same molecule, the inhibition is -4% in assay [2] and -5% in assay [3]. In addition, the result in assay [5], in assay [6], in assay [7] and in assay [8] was inactive.

In the case of `O=C1COC(c2ccccc2)(c2ccccc2)CN1CC1CCN(Cc2ccc(O)cc2Cl)C1` (configuration not stated), the growth inhibition in assay [1] is 81% (active); in assay [4], 85% (active). In addition, the inhibition is 53% (active) in assay [2] and 2% in assay [3]. The outcome in assay [5], in assay [6], in assay [7] and in assay [8] was inactive.

Turning to `O=C(NCCCCN1CCN(c2cccc3c2OCCO3)CC1)c1ccc(NC(=O)c2cc(Cl)cc(Cl)c2)cc1`, the growth inhibition in assay [1] is 89% (active); in assay [4] it was 101% (active). Besides, the inhibition in assay [2] is 21%; in assay [3] it was -3%. For the same molecule, the outcome in assay [5], in assay [6], in assay [7] and in assay [8] was inactive.

For `CN(C)CCCn1c(N)c(-c2nc3ccccc3[nH]2)c2nc(C#N)c(C#N)nc21`, the growth inhibition is 101% (active) in assay [1] and 102% (active) in assay [4]. In addition, the results for the inhibition in assay [2] and in assay [3] were 100% (active) and -1%, respectively. Moreover, the result in assay [5], in assay [6], in assay [7] and in assay [8] was inactive.

Turning to `CN1CCN(C(C(=O)NCc2cc(Cl)cc(Cl)c2)c2ccccc2-c2ccsc2)CC1` (configuration not stated), the values for the growth inhibition in assay [1] and in assay [4] were 80% (active) and 95% (active), respectively. In addition, the values for the inhibition in assay [2] and in assay [3] were 11% and 2%, respectively. For the same molecule, the outcome in assay [5], in assay [6], in assay [7] and in assay [8] was inactive.

Regarding `C=CCn1c(Sc2ccc(C#N)c([N+](=O)[O-])c2)nnc1-c1cc(OC)cc(OC)c1`, the growth inhibition was 84% (active) in assay [1] and 96% (active) in assay [4]. The inhibition is 12% in assay [2] and 0% in assay [3]. The result in assay [5], in assay [6], in assay [7] and in assay [8] was inactive.

`COc1cc(OC)cc(-c2nn(-c3ccc([N+](=O)[O-])cc3C#N)c(=S)n2Cc2ccco2)c1`: the growth inhibition in assay [1] and in assay [4] was 100% (active) in each case. For the same molecule, the inhibition was 11% in assay [2] and -6% in assay [3]. In addition, the outcome in assay [5], in assay [6], in assay [7] and in assay [8] was inactive.

Take `CC(C)N(C(=O)CSc1nc2cc(Cl)ccc2c(=O)n1Cc1ccccc1)C(C)C`: the growth inhibition in assay [1] is 97% (active); in assay [4], 100% (active). Also, the inhibition in assay [2] was -14%; in assay [3], -5%. Also, the outcome in assay [5], in assay [6], in assay [7] and in assay [8] was inactive.

For `COc1ccc2nccc([C@@H](O)CN3CCC(NCc4ccc5c(c4)NC(=O)CS5)CC3)c2n1`, the growth inhibition in assay [1] is 34%; in assay [4] it was 101% (active). Moreover, the inhibition was 1% in assay [2] and -3% in assay [3]. Further, the result in assay [5], in assay [6], in assay [7] and in assay [8] was inactive.

On to `O=C(NCCCCCN1CCC(c2c[nH]c3ccccc23)CC1)c1ccc(-c2cccnc2)cc1`, for which the growth inhibition in assay [1] is 10%; in assay [4], 89% (active). For the same molecule, the inhibition in assay [2] was 29%; in assay [3], 1%. Moreover, the result in assay [5], in assay [6], in assay [7] and in assay [8] was inactive.

In the case of `COc1cc(C(=O)Nc2ccc(-c3nc4ccccc4[nH]3)cc2)cc(OC)c1OC`, the growth inhibition is 33% in assay [1] and 99% (active) in assay [4]. Further, the values for the inhibition in assay [2] and in assay [3] were 13% and -8%, respectively. Further, the result in assay [5], in assay [6], in assay [7] and in assay [8] was inactive.

On to `COc1ccc(-c2ccc(NC(=O)c3ccc(Cl)cc3)cc2)cc1CN1CCNCC1`, for which the growth inhibition in assay [1] was 24%; in assay [4] it was 99% (active). In addition, the results for the inhibition in assay [2] and in assay [3] were 14% and 5%, respectively. Moreover, the result in assay [5], in assay [6], in assay [7] and in assay [8] was inactive.

On to `CCOc1c(Br)cc(C)cc1CNCCCNc1nc2ccccc2[nH]1`, for which the growth inhibition in assay [1] was 5%; in assay [4] it was 93% (active). For the same molecule, the inhibition is 24% in assay [2] and 6% in assay [3]. The outcome in assay [5], in assay [6], in assay [7] and in assay [8] was inactive.

On to `CC[C@H](C)CNC(=O)c1ccnc(-c2ccc(CN3CCC(N4CCCC4)CC3)cc2)c1`, for which the growth inhibition in assay [1] was 84% (active); in assay [4], 99% (active). Also, the inhibition in assay [2] is 13%; in assay [3], -2%. In addition, the outcome in assay [5], in assay [6], in assay [7] and in assay [8] was inactive.

Consider `COc1ccccc1C1CCN(C2CCC(NC(=O)/C=C/c3cc(C(F)(F)F)ccc3F)CC2)CC1` (configuration not stated), for which the growth inhibition is 32% in assay [1] and 97% (active) in assay [4]. Moreover, the inhibition is 39% in assay [2] and -3% in assay [3]. For the same molecule, the result in assay [5], in assay [6], in assay [7] and in assay [8] was inactive.

For the origin of these results see PubChem BioAssay.
